# Inconclusive results are not listed. Activity calls are given as the source filed them. The call rests on the fitted dose curve; in most records, active means well fitted curve in the direction sought with a large enough effect; inconclusive means small, poorly fitted or top-dose-only effect, or another doubt; inactive means no such curve, though single readings can be large; an effect the other way counts as inactive or inconclusive.
# Assay: BET inhibitor-based combinations targeting novel dependencies in MECOM-rearranged (r) AML: UCSD-AML1 cell line (AID 2202235); further: nearly all actives have a fitted effect of over 40% in size;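 on viability (% of control): plate controls were DMSO vehicle wells for no effect and blank wells for full effect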
# Conditions: UCSD-AML1 AML cells viability, CellTiter-Glo, 48 h; series mostly up to 46 µM; viability (% of control): at the top concentration
# Summary of the method: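 Each compound is tested in an 11-point concentration series against 500 seeded cells/well for 48 hr. The luminescent viability signal is normalized to DMSO and blank wells, then reduced to AUC and a cell-line-centred Z-AUC.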
# Potency means the concentration at half of the fitted maximal effect.
SMILES,viability (% of control),Potency
C=CC(=O)Nc1ccc(F)c(-c2ncnc3[nH]cc(C(=O)OCC)c23)c1,115% (inactive),–
CC(=O)C1CCC2C3CCC4=CC(=O)CCC4(C)C3CCC12C (stereo unspecified),109% (inactive),–
O=C(Nc1cccc(C(F)(F)F)c1)c1cccc2cc(Oc3cc(CO)ncn3)ccc12,108% (inactive),–
C=C1CCC[C@]2(C)C=C3OC(=O)C(C)=C3C[C@@H]12,108% (inactive),–
CC1Oc2cc(cnc2N)-c2c(nn(C)c2C#N)CN(C)C(=O)c2ccc(F)cc21 (stereo unspecified),–,20.9 µM (active)
CC(C)(c1ccc(OCC(O)CO)cc1)c1ccc(OCC(O)CCl)cc1 (stereo unspecified),91% (inactive),–
COC(=O)N(CC(=O)O)Cc1cccc(OCc2nc(-c3ccc(Cl)cc3)oc2C)c1,109% (inactive),–
COC[C@@H](c1ccc(C(F)(F)F)cc1)N1CCN(C2(C)CCN(C(=O)c3c(C)ncnc3C)CC2)C[C@@H]1C,107% (inactive),–
OCCOc1ccc(/C(=C(/CCCl)c2ccccc2)c2ccccc2)cc1,106% (inactive),–
CC/C(=C(/c1ccc(/C=C/C(=O)O)cc1)c1ccc2[nH]ncc2c1)c1ccc(F)cc1Cl,97% (inactive),–
CONC(=O)Nc1ccc(-c2sc3c(c2CN(C)Cc2ccccc2)c(=O)n(-c2ccccc2)c(=O)n3Cc2c(F)cccc2F)cc1,77.6% (inactive),–
COc1ccc2nc(S(=O)Cc3ncc(C)c(OC)c3C)[nH]c2c1 (stereo unspecified),101% (inactive),–
CC[C@H]1OC(=O)[C@H](C)[C@@H](O[C@H]2C[C@@](C)(OC)[C@@H](O)[C@H](C)O2)[C@H](C)[C@@H](O[C@@H]2O[C@H](C)C[C@H](N(C)C)[C@H]2O)[C@](C)(O)C[C@@H](C)CN(C)[C@H](C)[C@@H](O)[C@]1(C)O,71.6% (inactive),–
CC/C(=C(/CC)c1ccc(O)cc1)c1ccc(O)cc1,117% (inactive),–

# Assay: BET inhibitor-based combinations targeting novel dependencies in MECOM-rearranged (r) AML: AML-191 cell line (AID 2202236; further: nearly all actives have a fitted effect of over 35% in size;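 on viability (% of control): plate controls were vehicle wells for no effect and wells without cells for full effect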)
# Conditions: AML-191 viability, CellTiter-Glo luminescence, 48 h; series mostly up to 46 µM; viability (% of control): at the top concentration
# Summary of the method: (§1)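 A 48 hr incubation preceded viability reading by CellTiter-Glo, with 15 min room-temperature development. Dose series had 11 points; normalization used DMSO and empty wells; AUC was computed and mean-centered per line as Z-AUC.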
SMILES,viability (% of control),Potency
C=CC(=O)Nc1ccc(F)c(-c2ncnc3[nH]cc(C(=O)OCC)c23)c1,83.6% (inactive),–
O=C(Nc1cccc(C(F)(F)F)c1)c1cccc2cc(Oc3cc(CO)ncn3)ccc12,99.7% (inactive),–
C=C1CCC[C@]2(C)C=C3OC(=O)C(C)=C3C[C@@H]12,108% (inactive),–
C[C@]12CC[C@@H]3c4ccc(O)cc4CC[C@H]3[C@@H]1C[C@@H](O)[C@@H]2O,73.1% (inactive),–
c1ccc(CNCc2ccc(CN3CCCNCCNCCCNCC3)cc2)nc1,113% (inactive),–
COC(=O)[C@H]1[C@@H](O)[C@@]2(O)c3c(OC)cc(O[C@@H]4O[C@@H]([C@@H](O)CO)CO[C@H]4OC)cc3O[C@@]2(c2ccc(OC)cc2)[C@@H]1c1ccccc1,59% (inactive),–
O=C(NO)c1cnc(NC2(c3cccc(F)c3)CCCCC2)nc1,–,10.5 µM (active)
CC(C)(c1ccc(OCC(O)CO)cc1)c1ccc(OCC(O)CCl)cc1 (stereo unspecified),81% (inactive),–
CO[C@H]1/C=C/O[C@@]2(C)Oc3c(C)c(O)c4c(O)c(c(/C=N/N5CCN(C)CC5)c(O)c4c3C2=O)NC(=O)/C(C)=C\C=C\[C@H](C)[C@H](O)[C@@H](C)[C@@H](O)[C@@H](C)[C@H](OC(C)=O)[C@@H]1C,85% (inactive),–
COC(=O)N(CC(=O)O)Cc1cccc(OCc2nc(-c3ccc(Cl)cc3)oc2C)c1,88.6% (inactive),–
COc1ccc2c(c1)C(c1ccc(F)cc1)=C(CN1CCCC1)CO2,85.5% (inactive),–
COC[C@@H](c1ccc(C(F)(F)F)cc1)N1CCN(C2(C)CCN(C(=O)c3c(C)ncnc3C)CC2)C[C@@H]1C,102% (inactive),–
C=CC(=O)Nc1cc(N2CCN(CC)CC2)ccc1Nc1cc(N(C)C(=O)Nc2c(Cl)c(OC)cc(OC)c2Cl)ncn1,85.9% (inactive),–
CC/C(=C(/c1ccc(/C=C/C(=O)O)cc1)c1ccc2[nH]ncc2c1)c1ccc(F)cc1Cl,89% (inactive),–
CONC(=O)Nc1ccc(-c2sc3c(c2CN(C)Cc2ccccc2)c(=O)n(-c2ccccc2)c(=O)n3Cc2c(F)cccc2F)cc1,78.9% (inactive),–
COc1ccc2nc(S(=O)Cc3ncc(C)c(OC)c3C)[nH]c2c1 (stereo unspecified),98.6% (inactive),–
[2H]C([2H])([2H])C(O)([C@@H](C)/C=C/[C@@H](C)[C@H]1CC[C@H]2/C(=C/C=C3C[C@@H](O)C[C@H](O)C3)CCC[C@]12C)C([2H])([2H])[2H],–,14.8 µM (active)
Cc1cc(O)c(-c2ccc([C@@H](C)CN)cc2)c2c1[nH]c(=O)c1sccc12,–,0.0833 µM (active)
O=C(O)CCCCN(CCc1ccccc1OCc1ccc(CCc2ccccc2)cc1)Cc1ccc(C(=O)O)cc1,104% (inactive),–

# Assay: BET inhibitor-based combinations targeting novel dependencies in MECOM-rearranged (r) AML: AML-194 cell line (AID 2202237; further: nearly all actives have a fitted effect of over 40% in size;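 on viability (% of control): plate controls were vehicle wells for no effect and wells without cells for full effect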)
# Conditions: AML-194 (MECOM-r AML) viability, CellTiter-Glo, 48 h; series mostly up to 46 µM; viability (% of control): at the top concentration
# Summary of the method: as §1
SMILES,viability (% of control),Potency
C=CC(=O)Nc1ccc(F)c(-c2ncnc3[nH]cc(C(=O)OCC)c23)c1,74.4% (inactive),–
C=C1CCC[C@]2(C)C=C3OC(=O)C(C)=C3C[C@@H]12,106% (inactive),–
C[C@]12CC[C@@H]3c4ccc(O)cc4CC[C@H]3[C@@H]1C[C@@H](O)[C@@H]2O,95.8% (inactive),–
c1ccc(CNCc2ccc(CN3CCCNCCNCCCNCC3)cc2)nc1,117% (inactive),–
O=C1NC(=O)[C@@H](c2cn3c4c(cccc24)CCC3)[C@@H]1c1c[nH]c2ccccc12,–,0.934 µM (active)
CC(C)(c1ccc(OCC(O)CO)cc1)c1ccc(OCC(O)CCl)cc1 (stereo unspecified),89.6% (inactive),–
CO[C@H]1/C=C/O[C@@]2(C)Oc3c(C)c(O)c4c(O)c(c(/C=N/N5CCN(C)CC5)c(O)c4c3C2=O)NC(=O)/C(C)=C\C=C\[C@H](C)[C@H](O)[C@@H](C)[C@@H](O)[C@@H](C)[C@H](OC(C)=O)[C@@H]1C,89.2% (inactive),–
COC(=O)N(CC(=O)O)Cc1cccc(OCc2nc(-c3ccc(Cl)cc3)oc2C)c1,96.8% (inactive),–
COc1ccc2c(c1)C(c1ccc(F)cc1)=C(CN1CCCC1)CO2,98.6% (inactive),–
COC[C@@H](c1ccc(C(F)(F)F)cc1)N1CCN(C2(C)CCN(C(=O)c3c(C)ncnc3C)CC2)C[C@@H]1C,101% (inactive),–
C=CC(=O)Nc1cc(N2CCN(CC)CC2)ccc1Nc1cc(N(C)C(=O)Nc2c(Cl)c(OC)cc(OC)c2Cl)ncn1,96.3% (inactive),–
OCCOc1ccc(/C(=C(/CCCl)c2ccccc2)c2ccccc2)cc1,89.4% (inactive),–
CC/C(=C(/c1ccc(/C=C/C(=O)O)cc1)c1ccc2[nH]ncc2c1)c1ccc(F)cc1Cl,101% (inactive),–
CCOc1ccc(Cc2cc([C@@H]3O[C@H](CO)[C@@H](O)[C@H](O)[C@H]3O)ccc2Cl)cc1,93% (inactive),–
COc1ccc2nc(S(=O)Cc3ncc(C)c(OC)c3C)[nH]c2c1 (stereo unspecified),98.8% (inactive),–
CC[C@H]1OC(=O)[C@H](C)[C@@H](O[C@H]2C[C@@](C)(OC)[C@@H](O)[C@H](C)O2)[C@H](C)[C@@H](O[C@@H]2O[C@H](C)C[C@H](N(C)C)[C@H]2O)[C@](C)(O)C[C@@H](C)CN(C)[C@H](C)[C@@H](O)[C@]1(C)O,95.8% (inactive),–
CCOC(=O)[C@@]1(CCCCCCOc2ccc(Cl)cc2)CO1,89.9% (inactive),–
O=C(O)CCCCN(CCc1ccccc1OCc1ccc(CCc2ccccc2)cc1)Cc1ccc(C(=O)O)cc1,108% (inactive),–

# — PubChem BioAssay (NCATS)
